# Test results: PubChem BioAssay AID2845 (The Scripps Research Institute Molecular Screening Center, 2010)
# The campaign covered roughly 2,300 compounds. About 2,000 (87%) were called active. Cut-off read from the data, not from the text of the source: active = activation above about 49%; inactive = the rest. The set was probably picked from earlier hits. The list is a sample of the results.
# Molecular target: Aryl hydrocarbon receptor (Homo sapiens) (UniProt P35869)
# Assay: activators of human aryl hydrocarbon receptor reporter – cell-based, luminescence, luciferase reporter, confirmation (AID 2845);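 note: HepG2 hepatoma cells carrying a DRE-driven firefly luciferase reporter; 0% = vehicle wells and 100% = reference agonist wells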
# Conditions: human cells, AHR-responsive luciferase reporter, at 9 µM, stronger effect = higher value
# Aryl hydrocarbon receptor (Homo sapiens), sequence (P35869 whole entry, looked up): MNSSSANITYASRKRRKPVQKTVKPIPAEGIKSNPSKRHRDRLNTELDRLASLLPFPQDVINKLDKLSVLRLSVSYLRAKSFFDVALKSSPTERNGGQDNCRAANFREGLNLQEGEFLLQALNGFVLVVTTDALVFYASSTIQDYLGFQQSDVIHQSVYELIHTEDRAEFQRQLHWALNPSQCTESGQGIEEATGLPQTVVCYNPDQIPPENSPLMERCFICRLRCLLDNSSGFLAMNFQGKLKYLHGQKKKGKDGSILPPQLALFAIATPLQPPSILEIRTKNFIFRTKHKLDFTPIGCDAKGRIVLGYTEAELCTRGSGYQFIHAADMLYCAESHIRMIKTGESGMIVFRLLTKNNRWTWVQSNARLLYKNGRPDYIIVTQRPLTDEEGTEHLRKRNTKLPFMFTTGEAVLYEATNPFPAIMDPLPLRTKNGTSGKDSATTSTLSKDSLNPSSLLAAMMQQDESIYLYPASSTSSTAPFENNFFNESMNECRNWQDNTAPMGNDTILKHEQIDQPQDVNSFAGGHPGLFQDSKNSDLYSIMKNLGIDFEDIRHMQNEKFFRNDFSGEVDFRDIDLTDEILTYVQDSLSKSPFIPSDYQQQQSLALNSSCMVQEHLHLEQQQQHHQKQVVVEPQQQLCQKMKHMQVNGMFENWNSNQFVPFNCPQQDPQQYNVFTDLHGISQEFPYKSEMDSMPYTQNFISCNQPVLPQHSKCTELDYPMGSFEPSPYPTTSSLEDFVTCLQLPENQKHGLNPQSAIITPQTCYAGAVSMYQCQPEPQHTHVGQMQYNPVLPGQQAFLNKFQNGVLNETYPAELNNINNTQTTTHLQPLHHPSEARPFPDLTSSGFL
row,Compound,activation
1,CCOC(=O)N1CCN(C(=O)c2cc3c(-c4ccc(Cl)cc4)nn(C)c3s2)CC1,85.9% (active)
2,Cc1nn2c3cc(N4CCOCC4)ccc3nc2c2ccccc12,85% (active)
3,COc1ccc(OC)c(-c2csc(-c3cccs3)n2)c1,94.4% (active)
4,S=c1nc2ccccc2c2nc(-c3cccnc3)[nH]n12,125% (active)
5,O=C(CSc1cccc2cccnc12)N/N=C/c1cccnc1,21.4% (inactive)
6,CC(C(=O)N=Nc1c(O)n(C)c2ccc(Br)cc12)n1cnc2ccccc2c1=O (configuration not stated),73.7% (active)
7,COc1ccc(C(=O)Nc2ccccc2C(=O)N/N=C/c2ccccc2OC)cc1,66.5% (active)
8,COc1ccc(Nc2nnc(C)c3ccccc23)cc1,82.5% (active)
9,O=C(Nc1cccc(Cl)c1)C1CCCN(c2cnccn2)C1 (configuration not stated),73% (active)
10,CCOC(=O)c1nc(-c2ccc3c(c2)OCO3)[nH]c1C,68.3% (active)
11,C(=N\Nc1ccc2ccccc2n1)/c1ccc2c(c1)OCO2,-10.8% (inactive)
12,CCSc1ccccc1C(=O)Nc1ccc2c(c1)OCO2,101% (active)
13,COc1ccccc1NC(=O)C1=C(C)NC2=C(C(=O)CCC2)C1c1ccc(C)o1 (configuration not stated),110% (active)
14,CNC(=O)c1ccc2nc(NC(C)=O)sc2c1,22.7% (inactive)
15,C=CCOc1c(Br)cc(/C=N\n2nnnc2N)cc1OC,77.9% (active)
16,CN(C)c1nc(Nc2ccc(Cl)c(Cl)c2)nc(N(C)C)n1,129% (active)
17,Brc1ccc(C2=CC(c3ccco3)n3ncnc3N2)cc1 (configuration not stated),90.4% (active)
18,C/C(=N/NC(=S)Nc1ccccc1)c1ccc2c(c1)OCO2,16% (inactive)
19,O=C(Nc1cccc(Br)c1)c1ccc2snnc2c1,74.4% (active)
20,CCC(C)NCC(=O)Nc1ccc([N+](=O)[O-])cc1C(=O)Nc1ccccc1F (configuration not stated),88.2% (active)
21,Cc1c(C(=O)NCC(c2ccco2)N2CCCC2)oc2ccc(Cl)cc12 (configuration not stated),75.5% (active)
22,COc1ccc(C2NC(=O)c3ccccc3N2)cc1 (configuration not stated),39.3% (inactive)
23,C/C(=N\NC(=O)c1cccnc1)c1ccc(-n2ccnc2)cc1,86.3% (active)

row,Compound,activation
1,S=c1[nH]nc(-c2cc(-c3ccsc3)n[nH]2)n1-c1ccccc1,103% (active)
2,CSc1ccc(C#N)cc1NC(=O)c1ccc(Cl)cc1,86.5% (active)
3,CCn1c(NC(=O)c2nn(C)cc2Br)nc2ccccc21,70.7% (active)
4,CCOc1ccccc1NC(=O)c1cccnc1,121% (active)
5,O=C(Nc1ccc(C(F)(F)F)cc1)c1cccc(-n2cnnn2)c1,106% (active)
6,Cn1nc(-c2ccc(Cl)cc2)c2cc(C(=O)NCc3ccco3)sc21,148% (active)
7,O=C(CC1Nc2ccccc2NC1=O)Nc1ccccc1 (configuration not stated),119% (active)
8,C/C(CC1CC(C)(C)OC1=O)=N/Nc1nc(-c2ccccc2)cs1 (configuration not stated),-2.24% (inactive)
9,O=C(Nc1ccc(Cl)cn1)c1cnn2cccnc12,179% (active)
10,Cn1c(C(=O)NCCc2ccsc2)cc2c(=O)n(C)c3ccccc3c21,65.4% (active)
11,Brc1ccc(-c2noc(-c3ccccc3)n2)o1,162% (active)
12,O=C(Nn1c(-c2ccc(Cl)cc2)nc2ccccc2c1=O)c1cccnc1Cl,28.5% (inactive)
13,Cc1cccc(N=Nc2c(O)[nH]c3ccc(F)cc23)c1,147% (active)
14,O=C(NCCCn1ccnc1)c1cc(-c2ccccc2)on1,323% (active)
15,Cc1ccnc(-n2sc3ccccc3c2=O)n1,55.4% (active)
16,CN(C)S(=O)(=O)Oc1ccccc1C(=O)Nc1ccccc1Cl,99.1% (active)
17,CC(C)n1cnc2c(Nc3cccc(Cl)c3)nc(N(CCO)CCCO)nc21,11.4% (inactive)
18,COc1ccc(Cl)cc1C(=O)Nc1ccc(N(C)C(C)=O)cc1,78.6% (active)
19,COc1ccccc1N1CCN(C(=O)c2cc3c(-c4ccc(Cl)cc4)nn(C)c3s2)CC1,102% (active)
20,O=C(CCCCn1c(=O)[nH]c2ccccc2c1=O)NCc1ccc2c(c1)OCO2,56.1% (active)
21,Cc1ccnc(NC(=O)c2ccc(Cl)c([N+](=O)[O-])c2)c1,60.8% (active)
22,CC(=O)Nc1ccc(-c2nc3ccccc3o2)cc1,-4.38% (inactive)
23,CC(C)C(=O)Nc1c(C(=O)c2ccc(F)cc2)oc2ccccc12,84.4% (active)

row,Compound,activation
1,Cc1cccc(Nc2nc(-c3ccccc3)cs2)n1,131% (active)
2,Cc1ccc(NC(=O)NNC(=O)c2sccc2-n2cccc2)cc1,101% (active)
3,CCNC(=S)N1CCC(c2nc3cc(C)c(C)cc3[nH]2)CC1,25.5% (inactive)
4,Cc1csc(NC(=S)Nc2cccc(Cl)c2)n1,98.7% (active)
5,Cc1ccc(NC(=O)Nc2cccnc2)cc1,67.7% (active)
6,COc1cc(NC(=O)c2ccc(-c3csc(C)n3)cc2)c(OC)cc1Cl,119% (active)
7,O=C(NC1CC1)C1=C[C@H](c2c[nH]c3ccccc23)C[C@H](OCc2ccc(CO)cc2)O1,27.6% (inactive)
8,COc1ccc(Nc2nc(-c3ccccc3)cs2)cc1,91.2% (active)
9,Cc1nn(-c2ccccc2)c2[nH]c(C(F)(F)F)cc(=O)c12,52.9% (active)
10,COc1cccc(-n2c(SCC(=O)NC3CCCCC3)nc3n[nH]c(C)c3c2=N)c1,83.7% (active)
11,O=C(CSc1ccccn1)Nc1nc2c(ccc3ccccc32)s1,130% (active)
12,O=C(Cn1c(NCCO)nc2ccccc21)c1ccc(Cl)cc1Cl,115% (active)
13,c1cnc(N2CCN(c3ccc4ccccc4n3)CC2)nc1,96.5% (active)
14,Cc1cccc(NC(=O)c2ccc3ccccc3n2)n1,128% (active)
15,C=CCNC(=O)CSc1nc2sc(C)c(C)c2c(=O)[nH]1,53% (active)
16,CCn1ccnc1CN(C)Cc1nc(-c2ccc3c(c2)OCO3)no1,79.9% (active)
17,CSc1ncccc1C(=O)Nc1nc2ccc(F)cc2s1,-8.12% (inactive)
18,N#C/C(=C(/O)COc1cccc2ccccc12)c1nc2ccccc2[nH]1,84.1% (active)
19,CCOC(=O)c1ccc2[nH]c3c(c2c1)CCCC3NC=O (configuration not stated),89.1% (active)
20,Cc1ccc(-c2nc(C#N)c(NCCCn3ccnc3)o2)cc1,107% (active)
21,COc1ccccc1Nc1ncnc2c1oc1ccccc12,132% (active)
